Records with an inconclusive call do not appear. Activity calls are given as the source filed them. Calls follow the shape of the full dose curve.
Each compound was assayed against Atrial natriuretic peptide receptor 1 (Homo sapiens) (UniProt P16066) (assay: Natriuretic polypeptide receptor (hNpr1) antagonism - Pilot screen (AID 1347049)). Settings: hNpr1 cells, antagonist mode cGMP read-out; series mostly up to 57.5 µM; activity change, negative = inhibition: at the top concentration.
Protocol: In order to identify small molecular compounds that inhibit the hNpr1 receptor we developed a high-throughput assay to measure inhibition of the guanylate cyclase activity of the receptor. cGMP production was measured using a circular permutated Firefly luciferase (FLuc) enzyme functionally linked to the cGMP binding domain of human phosphodiesterase 5 (GloSensor technology pGS-40F, (Fan, F. et al. 2008). The cGMP-sensor was expressed in human embryonic kidney 293 (HEK-293) cells and FLuc activity was measured after stimulation with hNrp agonist peptide. hNrp agonists activates the receptor's associated guanylyl cyclase (GC) domain producing cGMP which then binds to the GloSensor resulting in FLuc activation, the enzymatic activity of which can be measured as bioluminescence with addition of luciferin substrate.
F. Fan, B. F. Binkowski, B. L. Butler, P. F. Stecha, M. K. Lewis, K. V. Wood, Novel genetically encoded biosensors using firefly luciferase. ACS Chem Biol 3, 346-351 (2008).
This assay was initially piloted by testing with a small diversity library of compounds with known pharmacological activity.
PROTOCOL TABLES (as described by Inglese J, Shamu CE and Guy RK. 2007)
SEQUENCE No. (e.g., 1, 2, 3, etc.); […] (e.g., Cells, Incubation, Reagent, etc.); VALUE and DESCRIPTION.
1. Cells. Seed 1500 HEK293 cGMP-sensor cells expressing hNpr1 per well in 4uL into Greiner 1536-well white/solid bottom high base, tissue culture-treated plates.
2. Incubation. Incubate plated cells at 37C in 5% CO2, 95% RH overnight.
3. Reagent. Add 1uL per well GloSensor reagent from Promega (2% final concentration) or CO2 independent media vehicle control to respective columns of Greiner 1536-well plates.
4. Incubation. Incubate plated cells at room temperature for 2 h, protect from light.
5. Compounds. Library compounds and A-71915 control added at 23 nL per well, transferred by Pin Tool.
6. Incubation. Incubate plated cells for 30 min. at room temperature, protect from light.
7. Detector. GloSensor baseline pre-read luminescence measured using CCD-based camera (Viewlux).
8. Compound. Add 1uL of hNppA peptide to 0.1 nM final concentration to stimulate hNpr1 or CO2 independent media as vehicle control.
9. Incubation. Incubate treated cells at room temperature for 20 min., protect from light.
10. Detector. GloSensor post-hNppA luminescence measured using CCD-based camera (Viewlux).
NOTES (numbers refer to Sequence numbers above)
1. HEK293 cells expressing hNpr1 and GIP/pGS-40F grown to 85-95% confluence (48-72 h) in T175 culture flasks (CO2 independent media supplemented with 10% FBS, 1% Pen/Strep antibiotics and 1 ug/mL puromycin). Trypsinize and harvest cells from T175 culture flasks and filter through 40 um cell strainer. Cells counted with Invitrogen Countess (30,000,000 - 50,000,000 cells/flask). Cells diluted to a final concentration of 375 cells/uL in CO2 independent media and a Millipore multidrop used to dispense 1500 cells per well (4uL/well) into 9 x 1536-well Greiner White/Solid bottom, high base tissue-culture treated (TC) plates and one Aurora 1536-well Black/Clear bottom, low base, TC plate (for visual inspection of cell health throughout the duration of the assay).
2. Cells incubated overnight at ambient temperature, 24 h. at 37C in 95% RH incubator protected from light, covered with metal lid with gas-exchange holes.
3. Prepare GloSensor Reagent (Promega): Reconstitute GloSensor luciferase substrate by adding 8.2mL Hepes buffer to 250mg substrate, mix well, protect from light and stored at -80C. Prepare a fresh 12% GloSensor solution in CO2 independent supplemented plating media (see above). Mix well and store at ambient temperature, protected from light. 1uL 12% GloSensor Luciferase Reagent added (2% final concentration) to respective columns of 9 x 1536-well Greiner plate with BioRaptr, 1uL CO2 independent plating media added to respective columns as vehicle control with BioRaptr.
4. […]
% is scaled to controls: 0 for no effect and ±100 for the full control effect.

Atrial natriuretic peptide receptor 1 (Homo sapiens), sequence (P16066 whole entry, looked up, the tested form may be a part): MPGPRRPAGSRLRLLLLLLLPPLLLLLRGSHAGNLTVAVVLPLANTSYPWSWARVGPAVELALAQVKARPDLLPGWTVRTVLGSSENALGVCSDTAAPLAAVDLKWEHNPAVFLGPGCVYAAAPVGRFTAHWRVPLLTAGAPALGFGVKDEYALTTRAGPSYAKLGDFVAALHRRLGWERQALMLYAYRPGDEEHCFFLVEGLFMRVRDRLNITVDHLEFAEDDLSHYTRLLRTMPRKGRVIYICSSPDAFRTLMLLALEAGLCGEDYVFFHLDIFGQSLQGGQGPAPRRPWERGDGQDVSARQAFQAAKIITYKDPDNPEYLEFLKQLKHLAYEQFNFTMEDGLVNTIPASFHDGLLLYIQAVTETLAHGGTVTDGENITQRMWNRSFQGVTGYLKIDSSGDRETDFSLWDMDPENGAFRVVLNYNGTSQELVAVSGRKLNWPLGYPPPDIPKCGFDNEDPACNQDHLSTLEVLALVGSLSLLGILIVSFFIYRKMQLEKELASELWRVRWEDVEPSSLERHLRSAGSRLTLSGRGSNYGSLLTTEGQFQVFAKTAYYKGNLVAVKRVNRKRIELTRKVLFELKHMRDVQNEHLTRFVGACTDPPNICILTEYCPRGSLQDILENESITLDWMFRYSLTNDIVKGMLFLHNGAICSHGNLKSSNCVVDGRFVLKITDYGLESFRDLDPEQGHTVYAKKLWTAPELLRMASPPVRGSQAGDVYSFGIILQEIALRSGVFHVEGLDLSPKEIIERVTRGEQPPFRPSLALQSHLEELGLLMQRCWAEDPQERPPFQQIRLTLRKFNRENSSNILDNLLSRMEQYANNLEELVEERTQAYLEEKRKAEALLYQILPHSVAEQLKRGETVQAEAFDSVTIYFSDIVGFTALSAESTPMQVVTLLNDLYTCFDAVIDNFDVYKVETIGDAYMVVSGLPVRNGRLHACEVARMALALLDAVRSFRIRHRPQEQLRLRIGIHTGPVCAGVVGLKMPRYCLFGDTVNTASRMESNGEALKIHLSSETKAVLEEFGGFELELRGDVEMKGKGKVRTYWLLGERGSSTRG

| Structure (SMILES) | activity change, negative = inhibition | outcome |
| --- | --- | --- |
| N=c1nc(N2CCCCC2)cc(N)n1O | 15.8% (inactive) |  |
| CCCCNc1cc(C(=O)O)cc(S(N)(=O)=O)c1Oc1ccccc1 | -6.13% (inactive) |  |
| O=NN(CCCl)C(=O)NCCCl | 0.584% (inactive) |  |
| CCOC(=O)C1=C[C@]2(CC)CCCN3CCc4c(n1c1ccccc41)[C@@H]32 | 9.04% (inactive) |  |
| Cc1[nH]c(=O)c(C#N)cc1-c1ccncc1 | 5.79% (inactive) |  |
| Nc1nc2ccc(OC(F)(F)F)cc2s1 | 5.44% (inactive) |  |
| CC(C)NCC(O)COc1ccc(COCCOC(C)C)cc1 (stereo not given) | 3.56% (inactive) |  |
| NS(=O)(=O)c1cc2c(cc1Cl)NC=NS2(=O)=O | 3.02% (inactive) |  |
| NCCc1ccc(O)c(O)c1 | 24.7% (inactive) |  |
| NC(=O)c1cnccn1 | -1.51% (inactive) |  |
| NC(N)=NC(=O)c1nc(Cl)c(N)nc1N | 2.52% (inactive) |  |
| CC(C)(C)NCC(O)c1ccc(O)c(CO)c1 (stereo not given) |  | inactive |
| Oc1ccc(C2CNCCc3c2cc(O)c(O)c3Cl)cc1 (stereo not given) | 10.8% (inactive) |  |
| Clc1cccc(Cl)c1NC1=NCCN1 | 4.1% (inactive) |  |
| NNCCc1ccccc1 | 3.19% (inactive) |  |
| C[C@]12CCC(=O)C=C1CC[C@@H]1[C@@H]2[C@@H](O)C[C@@]2(C)[C@H]1CC[C@]2(O)C(=O)CO | 5.8% (inactive) |  |
| Cn1cnc([N+](=O)[O-])c1Sc1ncnc2nc[nH]c12 | -1.94% (inactive) |  |
| C1COC(NC(C2CC2)C2CC2)=N1 | 3.49% (inactive) |  |
| CN1CCN(CCCN2c3ccccc3Sc3ccc(C(F)(F)F)cc32)CC1 | -21.5% (inactive) |  |
| O=c1[nH]cnc2[nH]ncc12 | 6.76% (inactive) |  |

| Structure (SMILES) | activity change, negative = inhibition | outcome |
| --- | --- | --- |
| O=C1CCc2cc(OCCCCc3nnnn3C3CCCCC3)ccc2N1 | 1.39% (inactive) |  |
| Nc1ncnc2nc(-c3ccc(N4CCOCC4)nc3)cc(-c3cccc(Br)c3)c12 | -9.61% (inactive) |  |
| CCC(C)N(C)C(=O)c1cc2ccccc2c(-c2ccccc2Cl)n1 (stereo not given) | 22.1% (inactive) |  |
| O=c1n(CCCN2CCN(c3cccc(Cl)c3)CC2)nc2ccccn12 | 2.06% (inactive) |  |
| OC(CN1CCC(Cc2ccc(F)cc2)CC1)c1ccc(Cl)cc1 (stereo not given) | 8.2% (inactive) |  |
| CC(C)(Sc1ccc(CCN(CCCCC2CCCCC2)C(=O)NC2CCCCC2)cc1)C(=O)O | -6.45% (inactive) |  |
| Cc1cn[nH]c1 | -3.64% (inactive) |  |
| CCn1cc(C(=O)O)c(=O)c2cc(F)c(N3CCNC(C)C3)c(F)c21 (stereo not given) | 5.72% (inactive) |  |
| CC(C)C[C@H](NC(=O)[C@@H](O)[C@H](N)Cc1ccccc1)C(=O)O | -3.44% (inactive) |  |
| O=C(O)COCCN1CCN(C(c2ccccc2)c2ccc(Cl)cc2)CC1 (stereo not given) | -25.1% (inactive) |  |
| OC(CCN1CCCCC1)(c1ccccc1)C1CC2C=CC1C2 (stereo not given) | 0.148% (inactive) |  |
| CCN(CC)CCCC(C)Nc1ccnc2cc(Cl)ccc12 (stereo not given) | 1.07% (inactive) |  |
| Nc1ccc(S(=O)(=O)Nc2ccnn2-c2ccccc2)cc1 | 6.95% (inactive) |  |
| Cc1ccc(N(CC2=NCCN2)c2cccc(O)c2)cc1 | 2.88% (inactive) |  |
| CCOC(=O)N1CCC(=C2c3ccc(Cl)cc3CCc3cccnc32)CC1 | -10.5% (inactive) |  |
| O=C(Nc1nc2ccccc2n1CCN1CCOCC1)c1cccc([N+](=O)[O-])c1 | -27.8% (inactive) |  |
| Cc1cccc(-c2[nH]c(C(C)(C)C)nc2-c2ccc3nccnc3c2)n1 | -0.618% (inactive) |  |
| CCCC(CCC)C(=O)O | 2.15% (inactive) |  |
| Cc1ccccc1C(OCCN(C)C)c1ccccc1 (stereo not given) | 1.64% (inactive) |  |
| Cc1[nH]c(=O)c(C#N)cc1-c1ccc2nccn2c1 | 0.65% (inactive) |  |
